High-throughput results (PubChem)
LASV entry inh = Lassa virus entry inhibition | Lassa virus pseudotype entry inhibition, cell reporter | Potency, µM (doses to about 37.9 µM), for the others: top-dose activity change, negative = inhibition, most hits filed as inhibitors | hit rate 1.2% among 300,000; calls by dose curve; tested in HEK293 cells; further: potency means the concentration at half of the fitted maximal effect; on the % scale 0 is the no-effect control and ±100 the full control effect; nearly all actives have a fitted effect of over 50% in size
Pf growth 48h = P. falciparum growth inhibition at 48 hours (one generation); Potency, µM (top dose mostly 28.7 µM), without a hit: top-dose activity change, negative = inhibition, usual class: inhibitors; P. falciparum luciferase growth in erythrocytes, 48 h; hit rate 5.9% among 310,000; AID 504832; further: potency means the concentration at half of the fitted maximal effect; on the % scale 0 is the no-effect control and ±100 the full control effect
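A one-generation exposure of luciferase-tagged malaria parasites in RPMI 1640/Albumax erythrocyte culture, 37 C and 5% CO2. Inhibition is inferred from decreased luminescence after adding detection reagent.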
Pf growth 96h = P. falciparum growth inhibition at 96 hours. P. falciparum luciferase reporter growth, 96 h. Potency, µM (doses to about 28.7 µM), inactives show at the highest dose activity change, negative = inhibition, actives largely listed as inhibitors. hit rate 6.9% among 320,000. AID 504834; further: potency means the concentration at half of the fitted maximal effect; on the % scale 0 is the no-effect control and ±100 the full control effect
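Compounds incubated with erythrocytes infected by luciferase-expressing P. falciparum (2% hematocrit, 0.05% parasitemia final) for 96 hours, 37 C in 5% CO2. Growth inhibition scored as decreased luciferase luminescence.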
Shiga toxin inh = Shiga toxin inhibition; Vero cells, Shiga toxin protein synthesis inhibition reporter; inhibition, % at 38.7 µM; hit rate 9.2% among 290,000; in the data active means inhibition mostly above about 28%, no sharp cut-off; inactive means mostly below about 43%; further: 0% is about no effect
MARV entry inh = blocks Marburg virus binding to or entry into cells; Potency, µM (series often up to 37.8 µM), inactives show at the highest dose activity change, negative = inhibition, hits mostly inhibitors; Marburg virus pseudotyped entry inhibition, cell reporter; AID 540276; hit rate 1.8% among 300,000; calls by dose curve; tested in HEK293 cells; further: potency means the concentration at half of the fitted maximal effect; on the % scale 0 is the no-effect control and ±100 the full control effect
Cycloheximide cs = counter-screen for Shiga toxin inhibitors: cycloheximide protein synthesis inhibition | AID 2314 | cell reporter, cycloheximide protein synthesis inhibition counterscreen | hit rate 12% among 300,000 | max response, %; in the data active means max response mostly above about 13%, no sharp cut-off; inactive means mostly below about 14%; further: read at 38.3 µM for the half of the compounds with a filed dose; 0% is about no effect
* hit, by the source's call; ? = inconclusive; . = no result given; [ ] = another dose, or the depositor's remark. Only some compounds are listed: those with a hit (about 19% of all), similar ones and a draw of the others. Unless noted, the call rests on the fitted dose curve; in most records, active means well fitted inhibition curve with a large enough effect; inconclusive means small, poorly fitted or top-dose-only effect, or another doubt; inactive means no such curve, though single readings can be large or run the other way.

SMILES | LASV entry inh | Pf growth 48h | Pf growth 96h | Shiga toxin inh | MARV entry inh | Cycloheximide cs
CCN(CC)S(=O)(=O)c1cc(C(=O)OCC(=O)c2ccc3c(c2)NC(=O)CO3)ccc1Cl | 2.1% | -0.2% | -2.5% | -11.6 | -5.0% | -3.6
COc1ccccc1C1C(C(=O)NCc2ccccc2)=C(C)Nc2ncnn21 (stereo unspecified) | 8.5% | -0.1% | 6.8% | -6.5 | ? | -3.9
Cc1ccc(CNC(=O)CCS(=O)(=O)c2cc(Br)cc3c2N(C(=O)C2CC2)CC3)cc1 | 16.9%[46.1 µM] | . | . | . | 2.4%[46.1 µM] | .
COc1cccc([C@@H]2C(C#N)=C(N)Oc3cc(C)[nH]c(=O)c32)c1OC | . | . | . | . | -1.0% | .
CC1CCc2nc(NC(=O)c3ccco3)sc2C1 (stereo unspecified) | 0.282µM* | 37.4% | -1.5% | -24.4 | 1.26µM* | 2.6
CCOc1cc(/C=N\Nc2nc(-c3ccc(C)cc3)c(NC(C)=O)s2)ccc1O | ? | 8.28µM* | ? | 23.5 | 2.1%[46.1 µM] | 2.0
COc1ccc(S(=O)(=O)N2CCC(C)CC2)cc1OC | . | -16.1% | -23.7% | . | . | 1.4
CCOC(=O)c1c(C)c(C(=O)NCc2ccco2)c(C)n1Cc1ccccc1 | -6.1% | -26.0% | ? | 30.2 | -0.8% | 0.8
CS(=O)(=O)c1ccc2nc(NC(=O)CN3CCOCC3)sc2c1 | 44.2%[46.1 µM] | 6.2% | -9.2% | . | 6.5%[46.1 µM] | -0.8
O=C(Cc1ccccc1)Nc1nc2ccccc2s1 | -20.9% | 168.1% | -20.3% | 48.9* | ? | 25.9*
O=C(COC(=O)C12CC3CC(CC(C3)C1)C2)NNC(=O)c1ccccc1 | 0.2% | . | . | . | -5.3% | .
COc1ccc(CNC(=O)C(=O)NCC(c2cccnc2)N2CCN(c3ccccc3F)CC2)cc1 (stereo unspecified) | 9.0%[46.1 µM] | . | . | . | . | .
Clc1ccc(-c2noc3ncnc(NCCc4ccccc4)c23)cc1 | 3.98µM* | . | . | . | . | .
Nn1c(SCc2cn3cc(Cl)ccc3n2)nnc1-c1ccncc1 | -12.2% | -3.4% | 2.5% | -2.1 | 5.7%[46.1 µM] | 1.8
C/C=C(\C)C(=O)NCCN1C2=NC[C@@H](C)N2C[C@@H]1Cc1ccc(OC)cc1 | . | 47.4% | 69.1% | -2.8 | . | 0.6
O=C(/C=C/c1cccs1)N1CCCCC1 | 6.7%[46.1 µM] | 88.6% | ? | 61.0* | ? | 39.3*
CCC(C(=O)NCCCN(CC)Cc1ccccc1)n1nc(C)c2sc3ccccc3c2c1=O (stereo unspecified) | . | 10.4µM* | 41.0% | -2.2 | . | 2.7
CC(=O)Nc1cccc(NC(=O)CSc2nccn2Cc2ccccc2)c1 | ? | -12.3% | 4.4% | 21.3 | ? | 12.9
CCOC(=O)C1CCCN(C(=O)c2ccc(S(=O)(=O)N3CCCC3)cc2)C1 (stereo unspecified) | 2.0% | -7.0% | -3.5% | . | -20.6% | .
CN(C)S(=O)(=O)c1ccc(S(=O)(=O)N2CCCC2)cc1 | -3.9% | . | -32.3% | -4.0 | -11.7% | 0.8
Clc1ccc(-c2cn3c(n2)-c2ccccc2C3)cc1Cl | ? | 117.0% | 0.0% | 63.7* | ? | 39.5*
COC(C(=O)N1CCC(CCC(=O)Nc2ccccc2)CC1)c1ccccc1 (stereo unspecified) | 11.0% | -13.6% | -3.7% | 47.7* | 21.4% | 36.8*
Cn1c(=O)c(C(=O)COC(=O)c2cc(C3CC3)nc3ccccc23)c(N)n(Cc2ccccc2)c1=O | -8.0% | ? | 9.28µM* | -11.8 | -24.8% | -4.0
CCn1ccc(C(=O)NCc2ccc3c(c2)OCO3)n1 | . | 46.4% | -5.1% | -6.5 | . | 8.5
C/C(=N\Nc1ccc(Cl)c(C(=O)O)c1)c1cccc([N+](=O)[O-])c1 | . | 47.5% | 90.1% | 158.6* | . | 80.4*
SMILES | LASV entry inh | Pf growth 48h | Pf growth 96h | Shiga toxin inh | MARV entry inh | Cycloheximide cs
Cc1ccc(C(=O)Nc2ccc(NC(=O)c3ccco3)c(C)c2)cc1 | ? | 77.0% | 3.2% | 49.0* | ? | 30.6*
CN(C)S(=O)(=O)c1ccc(C(=O)Nc2nnc(SCc3cccc4ccccc34)s2)cc1 | -1.1% | 16.3% | 14.4% | -5.1 | -4.8% | -2.8
O=C(O)CN(CC(=O)O)Cc1cc2c(-c3ccccc3C(=O)O)c3cc(CN(CC(=O)O)CC(=O)O)c(=O)cc-3oc2cc1O | . | -15.6% | ? | . | . | .
CC(=O)N1CCc2cc(S(=O)(=O)N3CCCCCC3)ccc21 | -1.4%[46.1 µM] | -7.9% | ? | -12.2 | -14.3%[46.1 µM] | -0.6
CC(C)CN=c1cc(-c2ccccc2)oc2ccc(Cl)cc12 | ? | ? | -25.8% | 70.1 | 17.8µM* | 35.5*
N#Cc1cc2c(nc1SCC(=O)O)CCCCC2 | . | 22.7% | 32.1% | 57.7 | . | 19.0
CC(=O)NNC(=O)c1cc2c3ccccc3n(C)c2s1 | . | 91.0% | 42.1% | -3.0 | . | -1.7
N#CCC(=O)Nc1ccc(C(=O)NCc2ccccn2)cc1 | . | 0.0% | 13.5% | 10.6 | . | -6.8
O=C(CN1CCN(C(c2ccccc2)c2ccccc2)CC1)NC(=O)NCc1ccco1 | ? | 9.28µM* | 10.4µM* | 20.7 | ? | -3.8
COc1ccc(C(=O)NNC(=O)CN2CCC(n3nnc4cc(C(F)(F)F)ccc43)CC2)cc1 | -5.8% | -8.0% | 7.8% | -6.5 | 0.0% | 0.4
CCOC(=O)c1sc(NC(=O)Cn2nnc3sc4c(c3c2=O)CCC(C(C)(C)C)C4)nc1C (stereo unspecified) | 0.1% | 9.28µM* | 0.0% | 3.5 | -10.3% | -2.6
Cc1ccc(Nc2nc(C(=O)N3CCC(C(=O)NC(C)C)CC3)cs2)cc1 | . | 11.7% | -23.0% | 17.1 | . | 17.5*
CCOC(=O)Nc1ccc(N2CCOCC2)c(S(=O)(=O)N2CCOCC2)c1 | 1.3% | -11.0% | 29.1% | -10.2 | -2.0% | -2.7
O=C(CCCC(=O)N/N=C\c1ccccn1)N/N=C\c1ccccn1 | 4.1% | 17.8% | ? | -19.7 | -0.3% | -0.2
CN(CC1CCOCC1)C(=O)CC1C(=O)NCCN1C/C=C/c1ccccc1 (stereo unspecified) | 11.3%[46.1 µM] | 5.8% | 4.65µM* | -5.9 | 0.6%[46.1 µM] | 1.4
COc1ccc2oc(=O)c(C(=O)N3CCN(c4ccccc4C)CC3)cc2c1 | ? | 3.8% | . | 131.6* | ? | 65.6*
CC(=O)NC(CC(=O)N(Cc1ccccc1)c1ccc(C)cc1)c1ccccc1 (stereo unspecified) | 3.1% | ? | 13.1µM* | -10.2 | -16.9% | 2.8
CCN(CC)c1ccc(/C=N/NC(=O)CC(C)C)cc1 | ? | 7.2% | ? | 47.3* | 16.9% | 47.3*
